From ChEMBL document CHEMBL3433997, “St. Jude Leishmania screening dataset” (2016)

Each compound was assayed against Hexose transporter 1 (Plasmodium falciparum) (UniProt O97467) (assay: ST_JUDE_LEISH: Cytotoxicity at 2uM final concentration against transgenic Leishmania Mexicana promastigotes LmPfHT that are glucose transport deficient and complemented with the Plasmodium falciparum hexose transporter. Activity is measured by DNA content using SYBR green in vitro).
Type: functional

SMILES	inhibition [%]
CC1CCCN1Cc1cccc(-c2ccc(C(=O)NCCOc3ccccc3)s2)c1 (stereo not given)	38.9
COc1cc2nc(N3CCC(CNC(=O)c4cc(Br)c(Br)s4)CC3)nc(N)c2cc1OC	9.82
COc1cc2c(cc1OC)CN(CCCCc1ccc(NC(=O)c3cc(Cl)cc(Cl)c3)cc1)CC2	4.95
O=C(Nc1cccc(-c2ccc(-c3nc4cc(C(F)(F)F)ccc4[nH]3)s2)c1)c1ccncc1	8.56
Cn1c(N)c(N=O)c(=O)[nH]c1=O	0.51
Cc1ccc(-c2nc3cc(C(=O)NC4CCN(Cc5ccccc5)CC4)ccc3[nH]2)cc1	2.07
CS(=O)(=O)c1ccc(-c2cnc(N)c(-c3ccc(O)cc3)c2)cc1	1.67
COc1ccc(Nc2ccnc3cc(-c4ccccn4)ccc23)cc1OC	0.73
COc1cc2nc(N[C@@H](CO)c3ccccc3)nc(NCc3ccccc3)c2cc1OC	2.17
O=C(Cn1c(CCc2cccc(F)c2F)cc(=O)c2ccccc21)N(Cc1ccc(-c2ccc(C(F)(F)F)cc2)cc1)C1CCN(CCN2CCOCC2)CC1	1.75
COc1ccc(CNCCc2cccs2)cc1-c1ccc(S(=O)(=O)NCCN2CCCC2)s1	5.45
CC(C)(CNCc1ccc(F)c(F)c1)c1nc(-c2ccc(Cl)c(O)c2)c(-c2ccncc2)[nH]1	0.25
CCCN(CCC)C(=O)c1cc(C(=O)N[C@@H](Cc2ccccc2)[C@H](O)CNCc2cccc(OC)c2)cc(N2CCCCS2(=O)=O)c1	5.76
N=C(Nc1nc(-c2ccccn2)cc2ccccc12)c1cccc(Cl)c1	48.7
O=C(N[C@@H](Cc1ccccc1)C(=O)NC1CCCCCC1)c1ccc(O)c(-c2ccc(Cl)c(Cl)c2)c1	3.77
O=C(NC1CC1)c1ccc(Nc2nccc(-c3c(-c4cccc(NC(=O)c5c(F)cccc5F)c4)nn4ccccc34)n2)cc1	8.87
O=C(Nc1ccccc1)Nc1ccc(-c2cccc(-c3nc4cc(C(F)(F)F)ccc4[nH]3)c2)cc1	0.5
FC(F)(F)c1cc(CNCCCNc2nc3ccncc3[nH]2)ccc1Cl	1.51
CC(C)CCn1c(Sc2ccc([N+](=O)[O-])cc2C(F)(F)F)nnc1-c1ccccc1Cl	1.95
NC1CCN(Cc2cccc(-c3ccc(-c4nc5ccccc5[nH]4)s3)c2)C1 (stereo not given)	2.41

SMILES	inhibition [%]
Cc1ccc(NC(=O)c2ccc3ncccc3c2)cc1OC1CCN(Cc2ccsc2)CC1	3.4
Cc1ccoc1C(=O)Nc1cccc(-c2cccc(-c3nc4ccccc4[nH]3)c2)c1	6.56
O=C(NCCCN1CCC(N2CCCCC2)CC1)c1ccc2nc(N3CCCCC3)sc2c1	8.39
O=C(Nc1n[nH]c2nc(-c3ccco3)c(Br)cc12)c1ccc(CN2CCCC2)cc1	3.71
O=C(/C=C/c1ccc(Cl)c(Cl)c1)NCCCCCN1CCC(NC(=O)c2ccc(F)cc2F)CC1	5.55
Cc1cc(-c2ccc(NC(=O)N3CCc4cc(Br)c(N5CCN(C)CC5)cc43)cc2)cc(C)n1	8.41
Cc1ccc(NC(=O)c2cccc(CN3CCCN(Cc4cccc(O)c4)CC3)c2)cc1	0.65
CCOC(=O)c1cc2c(CCN3C(=O)c4ccccc4C3=O)cn(C)c2cc1-c1ccncc1	91
CC1(C)C(=O)Nc2ccc3c(c21)CC1SC(=O)NN=C31 (stereo not given)	0.11
CNCCNCc1ccc(-c2ccc(-c3nc4cc(F)ccc4[nH]3)s2)cc1	7.79
CCCCCCCN1CC[C@@H](CCCc2ccnc3ccc(OC)cc23)[C@@H](CCN)C1	2.34
CN(C)CCCn1c(N)c(-c2nc3ccccc3[nH]2)c2nc(C#N)c(C#N)nc21	2.05
Cc1nc2cc(/C=C/C(=O)NC3CCC(CCN4CCc5ccc(C#N)cc5CC4)CC3)ccc2[nH]1 (stereo not given)	2.24
Cc1ccc(Nc2nccc(Nc3ccc4c(c3)nc(Nc3cc(C(C)(C)C)on3)n4C)n2)cc1S(C)(=O)=O	5.38
CCC(C)OC(=O)C1=C(C)NC2=C(C(=O)CC(c3ccc(OC)c(OC)c3)C2)C1c1ccc(O)cc1 (stereo not given)	1.77
CN1CCN(CC2(Nc3nccc(NCc4ccc(Cl)cc4Cl)n3)CCCCC2)CC1	7.74
CC(C)(C)CC(C)(C)c1ccc(O)c(C(=O)Nc2cccc([N+](=O)[O-])c2)c1	2.51
Cc1cccc(CC2CC(=O)N(c3ccc([N+](=O)[O-])cc3)C2=O)c1 (stereo not given)	7.62
CCN(CC)CCCN(C(=O)Nc1c(Cl)cncc1Cl)c1nc(-c2ccc(F)cc2)cs1	2.42
Cc1cc2c(cc1C(F)(F)F)N(C(=O)Nc1cc(OCCN(C)C)cc(C(F)(F)F)c1)CC2	-1.6

The compounds below were run against Glucose transporter (Leishmania mexicana) (UniProt O61059) (assay: ST_JUDE_LEISH: Cytotoxicity at 2uM final concentration against transgenic Leishmania Mexicana promastigotes LmGT2 that are glucose transport deficient and complemented with the L. Mexicana glucose transporter 2. Activity is measured by DNA content using SYBR green in vitro).
Type: functional

SMILES	inhibition [%]
CC1CCCN1Cc1cccc(-c2ccc(C(=O)NCCOc3ccccc3)s2)c1 (stereo not given)	25.7
COc1cc2nc(N3CCC(CNC(=O)c4cc(Br)c(Br)s4)CC3)nc(N)c2cc1OC	6.92
COc1cc2c(cc1OC)CN(CCCCc1ccc(NC(=O)c3cc(Cl)cc(Cl)c3)cc1)CC2	-0.56
O=C(Nc1cccc(-c2ccc(-c3nc4cc(C(F)(F)F)ccc4[nH]3)s2)c1)c1ccncc1	7.24
Cn1c(N)c(N=O)c(=O)[nH]c1=O	1.58
Cc1ccc(-c2nc3cc(C(=O)NC4CCN(Cc5ccccc5)CC4)ccc3[nH]2)cc1	0.96
CS(=O)(=O)c1ccc(-c2cnc(N)c(-c3ccc(O)cc3)c2)cc1	1.48
COc1ccc(Nc2ccnc3cc(-c4ccccn4)ccc23)cc1OC	-0.54
COc1cc2nc(N[C@@H](CO)c3ccccc3)nc(NCc3ccccc3)c2cc1OC	1.61
O=C(Cn1c(CCc2cccc(F)c2F)cc(=O)c2ccccc21)N(Cc1ccc(-c2ccc(C(F)(F)F)cc2)cc1)C1CCN(CCN2CCOCC2)CC1	1.28
COc1ccc(CNCCc2cccs2)cc1-c1ccc(S(=O)(=O)NCCN2CCCC2)s1	4.66
CC(C)(CNCc1ccc(F)c(F)c1)c1nc(-c2ccc(Cl)c(O)c2)c(-c2ccncc2)[nH]1	0.94
CCCN(CCC)C(=O)c1cc(C(=O)N[C@@H](Cc2ccccc2)[C@H](O)CNCc2cccc(OC)c2)cc(N2CCCCS2(=O)=O)c1	5.14
N=C(Nc1nc(-c2ccccn2)cc2ccccc12)c1cccc(Cl)c1	18.1
O=C(N[C@@H](Cc1ccccc1)C(=O)NC1CCCCCC1)c1ccc(O)c(-c2ccc(Cl)c(Cl)c2)c1	3.08
O=C(NC1CC1)c1ccc(Nc2nccc(-c3c(-c4cccc(NC(=O)c5c(F)cccc5F)c4)nn4ccccc34)n2)cc1	3.41
O=C(Nc1ccccc1)Nc1ccc(-c2cccc(-c3nc4cc(C(F)(F)F)ccc4[nH]3)c2)cc1	2.05
FC(F)(F)c1cc(CNCCCNc2nc3ccncc3[nH]2)ccc1Cl	0.35
CC(C)CCn1c(Sc2ccc([N+](=O)[O-])cc2C(F)(F)F)nnc1-c1ccccc1Cl	2.26
NC1CCN(Cc2cccc(-c3ccc(-c4nc5ccccc5[nH]4)s3)c2)C1 (stereo not given)	4.58

SMILES	inhibition [%]
Cc1ccc(NC(=O)c2ccc3ncccc3c2)cc1OC1CCN(Cc2ccsc2)CC1	2.95
Cc1ccoc1C(=O)Nc1cccc(-c2cccc(-c3nc4ccccc4[nH]3)c2)c1	5.58
O=C(NCCCN1CCC(N2CCCCC2)CC1)c1ccc2nc(N3CCCCC3)sc2c1	8.02
O=C(Nc1n[nH]c2nc(-c3ccco3)c(Br)cc12)c1ccc(CN2CCCC2)cc1	3.01
O=C(/C=C/c1ccc(Cl)c(Cl)c1)NCCCCCN1CCC(NC(=O)c2ccc(F)cc2F)CC1	-1.5
Cc1cc(-c2ccc(NC(=O)N3CCc4cc(Br)c(N5CCN(C)CC5)cc43)cc2)cc(C)n1	10.1
Cc1ccc(NC(=O)c2cccc(CN3CCCN(Cc4cccc(O)c4)CC3)c2)cc1	0.25
CCOC(=O)c1cc2c(CCN3C(=O)c4ccccc4C3=O)cn(C)c2cc1-c1ccncc1	90.9
CC1(C)C(=O)Nc2ccc3c(c21)CC1SC(=O)NN=C31 (stereo not given)	0.01
CNCCNCc1ccc(-c2ccc(-c3nc4cc(F)ccc4[nH]3)s2)cc1	8.77
CCCCCCCN1CC[C@@H](CCCc2ccnc3ccc(OC)cc23)[C@@H](CCN)C1	0.84
CN(C)CCCn1c(N)c(-c2nc3ccccc3[nH]2)c2nc(C#N)c(C#N)nc21	-0.05
Cc1nc2cc(/C=C/C(=O)NC3CCC(CCN4CCc5ccc(C#N)cc5CC4)CC3)ccc2[nH]1 (stereo not given)	3.19
Cc1ccc(Nc2nccc(Nc3ccc4c(c3)nc(Nc3cc(C(C)(C)C)on3)n4C)n2)cc1S(C)(=O)=O	-1.41
CCC(C)OC(=O)C1=C(C)NC2=C(C(=O)CC(c3ccc(OC)c(OC)c3)C2)C1c1ccc(O)cc1 (stereo not given)	1.8
CN1CCN(CC2(Nc3nccc(NCc4ccc(Cl)cc4Cl)n3)CCCCC2)CC1	6.18
CC(C)(C)CC(C)(C)c1ccc(O)c(C(=O)Nc2cccc([N+](=O)[O-])c2)c1	1.44
Cc1cccc(CC2CC(=O)N(c3ccc([N+](=O)[O-])cc3)C2=O)c1 (stereo not given)	7.64
CCN(CC)CCCN(C(=O)Nc1c(Cl)cncc1Cl)c1nc(-c2ccc(F)cc2)cs1	3.83
Cc1cc2c(cc1C(F)(F)F)N(C(=O)Nc1cc(OCCN(C)C)cc(C(F)(F)F)c1)CC2	-0.42
